# RE007 growth inh: less growth of the S. pombe RE007 Vpr strain | AID 651644 | Potency, µM (series often up to 92.2 µM), actives largely listed as inhibitors | S. pombe RE007 Vpr strain, BacTiter-Glo ATP luminescence, 24 h | hit rate 0.21% among 360,000; active = well fitted falling curve with a large enough effect; inconclusive = small, poorly fitted or top-dose-only effect; inactive = no such curve, though single readings can be large or run the other way; note: nearly all actives have a fitted effect of over 50% in size
#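 Fission yeast strain RE007, carrying one chromosomally integrated HIV-1 vpr copy, was seeded at OD 0.01 in PMG+AL medium with 23 nL pinned compound. After 24 h at 30 °C and 99% humidity, viability was read by BacTiter-Glo luminescence.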
# SARS PLP yeast: SARS-CoV PLP inhibition in yeast | hit rate 0.19% among 330,000 | S. cerevisiae expressing SARS-CoV PLpro, growth rescue | Potency, µM (doses to about 32.9 µM), actives largely listed as activators; note: nearly all actives have a fitted effect of over 55% in size
# Pf growth 96h: P. falciparum growth inhibition at 96 hour, primary screen for plastid delayed-death inhibitors | Potency, µM (doses to about 28.7 µM), hits mostly inhibitors | P. falciparum luciferase reporter growth, 96 h | hit rate 6.9% among 320,000; active = well fitted inhibition curve with a large enough effect; inconclusive = small, poorly fitted or top-dose-only effect, or another doubt; inactive = no such curve, though single readings can be large or run the other way
#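 Cell-based qHTS: luciferase-tagged P. falciparum in erythrocytes (2% hematocrit, 0.05% parasitemia final) incubated with compounds for 96 hours, 37 C, 5% CO2; luciferase detection reagent then added and luminescence measured.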
# NS1 function inh: influenza NS1 inhibition | Potency, µM (series often up to 46.1 µM) | hit rate 0.4% among 270,000 | AID 2326; note: actives are rising curves; nearly all actives have a fitted effect of over 50% in size
#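 Compounds were scored for reversing the slow growth caused by influenza A NS1 in S. cerevisiae, measured by optical density at 600 nm. Assay medium contained 2% galactose at pH 6.0; NS1-free yeast of the same strain were the positive control.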
# Pf growth 48h: P. falciparum growth inhibition at 48 hours (one generation); P. falciparum luciferase growth in erythrocytes, 48 h; AID 504832; Potency, µM (highest dose often 28.7 µM), usual class: inhibitors; hit rate 5.9% among 310,000; active = well fitted inhibition curve with a large enough effect; inconclusive = small, poorly fitted or top-dose-only effect, or another doubt; inactive = no such curve, though single readings can be large or run the other way
#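 First compound was added to culture medium, then infected red cells at 0.1% parasitemia and 2% hematocrit (final). After incubation at 37 C under 5% CO2, luciferase detection reagent was dispensed and light output recorded.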
# Hits are given with their value; - = inactive; ? = inconclusive; . = no result shown. An excerpt weighted towards active compounds, which were near 9.5% of everything screened. Unless noted, calls come from the whole dose curve.
SMILES,RE007 growth inh,SARS PLP yeast,Pf growth 96h,NS1 function inh,Pf growth 48h
Cc1nc(N2CCC(C)CC2)c2c(C)c(C(=O)Nc3ccc(C(F)(F)F)cc3)sc2n1,-,-,?,.,0.21µM
O=C(CN1CCN(S(=O)(=O)c2ccc(Cl)cc2)CC1)N1CCCC1,-,-,-,.,-
COc1ccc(C)cc1NC(=O)C(c1ccccc1)N1CCN(CC(=O)N2CCOCC2)CC1 (stereo not given),-,-,?,.,9.3µM
CC1=CC(=C(c2ccc(N)cc2)c2ccc(N)cc2)C=CC1=N,.,.,1.1µM,.,2.4µM
COc1ccc(C(=O)N(Cc2ccco2)Cc2cc3cc(C)ccc3[nH]c2=O)cc1OC,-,.,.,-,.
CS(=O)(=O)NCc1nnc(SCc2ccc(C(F)(F)F)cc2)o1,-,-,-,-,-
CCCn1c(=O)c2ccccc2n2c(SCc3nc4ccccc4s3)nnc12,-,-,10µM,-,-
CCOc1ccc(C(C)=O)cc1NC(=O)/C=C\C(=O)O,-,-,10.4µM,-,-
CC(C)C(NCC(=O)Nc1ccccc1C(=O)NC1CC1)c1ccccc1 (stereo not given),-,?,.,.,.
O=C(O)c1ccc(CN2C[C@@H](CO)O[C@@H](n3cnc4c(NCc5ccco5)ncnc43)C2)cc1,-,.,.,.,.
COc1ccc(C2C(C(C)=O)=C(C)N=c3s/c(=C\c4cc(C)n(C)c4C)c(=O)n32)c(OC)c1 (stereo not given),-,-,8.3µM,?,9.3µM
COc1ccc(C(=O)CCC(=O)N2CCN(c3ccc(C)cc3)C(C)C2)cc1 (stereo not given),-,-,9.3µM,-,-
Nc1nc(SCc2ccc(Cl)cc2Cl)ns1,-,-,-,-,-
Clc1ccc(-c2nc3ccc(Br)cn3c2Cc2cccc(Cl)c2)cc1,-,.,.,.,.
O=S1(=O)CC(N2CCN(CCO)CC2)CN1Cc1cn(Cc2cccc(C(F)(F)F)c2)nn1 (stereo not given),-,.,.,.,.
COc1ccc(C2C(C(N)=O)=C(C)Nc3nc(CCCO)nn32)cc1OC (stereo not given),-,-,-,-,-
CCCCN1C2CCCC1CC(NC(=O)c1cccc(Cl)c1)C2 (stereo not given),-,-,?,-,?
CCCNC(=O)C1(C)CCCN(Cc2cccc(Oc3ccccc3)c2)C1 (stereo not given),-,.,.,.,.
COc1ccccc1Oc1nc2c(c(=O)n(Cc3ccccc3F)c(=O)n2C)n1C,-,-,15µM,-,-
CCOc1cc(CN2CCN(C(=O)c3cccc4ccccc34)CC2)ccc1OC,-,-,?,-,8.3µM
CCCC(=O)N1CCC1(C)C(=O)Nc1ccc2c(c1)CCN2C(C)=O (stereo not given),-,.,.,.,.
CCc1ccc(OCC(=O)NNCC(=O)Nc2ccc(OC)cc2)cc1,-,-,-,.,-
Cc1cn([C@H]2C[C@H](O)[C@@H](/C=C/C(=O)NCCc3cccs3)O2)c(=O)[nH]c1=O,-,.,.,.,.
COc1ccc(C)cc1Nc1n[n+](-c2ccccc2)c(-c2ccc(N(C)C)cc2)s1,-,-,2.08µM,-,2.62µM
Cc1nnc(NC(=O)NC(C)N2C(=O)C3C4C=CC(C4)C3C2=O)s1 (stereo not given),-,-,-,-,2.62µM
SMILES,RE007 growth inh,SARS PLP yeast,Pf growth 96h,NS1 function inh,Pf growth 48h
Cc1ccc(NC(=O)COc2ccc(N(C)C(=O)C(C)(C)C)cc2)cc1S(=O)(=O)N1CCCCC1,-,-,.,.,.
Cc1ccc(O)c(-c2cc(-c3ccc(F)cc3)no2)c1,-,-,?,-,10µM
CCOc1ccc(NC(=O)CN(C)C(=O)c2cccc(S(=O)(=O)N3CCN(C)CC3)c2)cc1OCC,-,.,.,.,.
COc1cccc(NC(=O)c2ccc3c(c2)OCO3)c1,?,-,9.3µM,-,-
COc1ccc(-c2cncnc2N)cc1OC,-,.,.,.,.
O=C(OC1CC2CC1[C@H]1CCCCN1C2=O)N1CCC(c2ccccc2)CC1 (stereo not given in full),-,.,.,.,.
CCc1nc2c(OCc3ccccc3)cccn2c1N(C)C(=O)c1ccc2c(c1)OCO2,-,.,.,.,.
COc1ccccc1NC(=S)N(Cc1cccnc1)Cc1ccco1,-,-,-,.,11.7µM
CCOC(=O)N1CCN(C(=O)Cn2nc(C)c3sc4ccccc4c3c2=O)CC1,-,-,10µM,-,?
O=C(c1cccs1)N1CCCC(c2nc3c(nnn3Cc3cccc(Cl)c3)c(=O)[nH]2)C1 (stereo not given),-,-,-,-,?
Nc1nc(-c2ccc(Cl)cc2)nn1C(=O)c1cccs1,-,-,13.1µM,.,-
COc1ccc(C(=O)OCC(=O)c2ccc[nH]2)c(OC)c1,-,-,.,.,.
Cc1ccc(C(=O)Sc2cccccc2=O)cc1,?,-,2.94µM,-,4.15µM
CO/N=C/C(C#N)=C/c1cc(C(=O)c2ccccc2)cn1C,-,-,2.9µM,.,?
COc1cc(CNCCc2ccccc2)cc(Cl)c1OCc1ccccc1,-,-,-,.,8.3µM
Cc1ccc2nc(C)cc(Nc3ccc4c(c3)OCCO4)c2c1,-,-,-,-,.
COc1ccc(NS(=O)(=O)c2ccc(NC(=O)c3ccc(Br)cc3)cc2)nn1,-,-,-,-,-
CCN(CC)CCCC(C)Nc1c2ccc(Cl)cc2nc2ccc(OC)cc12 (stereo not given),.,-,.,-,.
COc1ccc(OC)c(S(=O)(=O)Nc2cc(C(=O)O)ccc2N2CC3CC(C2)c2cccc(=O)n2C3)c1 (stereo not given),-,-,-,.,-
O=C1C(N2CCOCC2)=C(n2nnc3ccccc32)C(=O)c2ccccc21,-,-,2.33µM,-,.
Cc1cc(NC(=O)c2cc3ccccc3o2)ccc1NC(=O)c1ccccc1,-,-,-,-,-
CC(NC(=O)C1CCN(C(=O)c2ccc(F)cc2)CC1)c1ccc(-n2ccnc2)cc1 (stereo not given),-,-,?,.,-
CCCCn1c(-c2csc3c2CCC(C)C3)n[nH]c1=S (stereo not given),-,-,-,-,0.93µM
COc1cc2c(cc1OC)-c1cc(Nc3cccc(C)c3)nc(=O)n1CC2,-,-,-,-,-
O=C1C(CSCc2ccccc2)NC(=S)N1c1ccccc1 (stereo not given),-,-,-,-,?
SMILES,RE007 growth inh,SARS PLP yeast,Pf growth 96h,NS1 function inh,Pf growth 48h
COc1ccc2c(c1)Sc1ccccc1N2,?,-,?,.,-
Clc1ccc(C2Nc3cccc4cccc(c34)N2)cc1,-,-,-,-,?
C#CCn1c(C)cc(C)c(S(=O)(=O)c2ccccc2)c1=O,-,-,-,-,-
Cc1ccc(S(=O)(=O)Cn2nnnc2C(CC(C)C)N2CCN(C(=O)c3ccco3)CC2)cc1 (stereo not given),-,-,1.65µM,-,11.7µM
CCC(=O)NC(=S)Nc1ccc(-c2nc3ccc(C)cc3s2)cc1,-,-,11.7µM,-,-
O=C(OC[C@@H](O)CO)c1ccccc1Nc1ccnc2cc(Cl)ccc12,.,.,1.6µM,.,?
Nn1c(SCC(=O)Nc2ccc(Oc3ccccc3)cc2)nnc1C1CC1,-,-,?,-,8.3µM
COc1ccc(OC)c(S(=O)(=O)NCc2nc3nc(C)cc(C)n3n2)c1,-,-,13µM,-,-

# Screens from PubChem BioAssay.
